Among the test systems are T-47D breast; BT-549 breast; MDA-MB-435 melanoma; SW-620 colon; MCF7 breast; HCT-116 colon; HCC-2998 colon; KM12 colon.
What all share (assay): NCI-60 one-dose screen, 48 h (100 = growth as untreated, 0 = no growth, -100 = all killed)
What all share (settings): 10 µM unless noted

About 83,000 compounds went through this panel and 20% of them were active in at least one assay; those are over-represented in the sample as a whole.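 In brief: 96-well plates, 48 h treatment, single concentration, percent growth endpoint.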 A number with no mark means an inactive call. The source made the active and inactive calls. The calls were made as follows: active = growth percent below 10; inactive = the rest.

`Cc1ccc(-c2cc(-c3nnc(SCC(=O)c4ccccc4)o3)c3ccccc3n2)cc1`: the growth is 93% in the test with T-47D breast; 93.4% in the test with BT-549 breast; 93.5% in the test with MDA-MB-435 melanoma; 101% in the test with SW-620 colon; 91.2% in the test with MCF7 breast; 99% in the test with HCT-116 colon. For the same molecule, the results for the growth with HCC-2998 colon and in the test on KM12 colon were 99.6% and 94.1%, respectively.

Regarding `COc1ccc(Cn2cc3c(c2-c2cc(OC)c(OC)c(OC)c2)CCc2c(CO)noc2-3)cc1`, the growth was 64.3% in the test on T-47D breast; 0.154% (active) in the test on BT-549 breast; -27.1% (active) with MDA-MB-435 melanoma; 21.4% with SW-620 colon; 19.6% in the test on MCF7 breast; 7.89% (active) in the test on HCT-116 colon. The growth was 26.5% in the test on HCC-2998 colon and 16.5% in the test on KM12 colon.

Turning to `O=C(Nc1cccc([N+](=O)[O-])c1)Nc1cccc([N+](=O)[O-])c1`, the growth with T-47D breast is 6.88% (active); in the test with BT-549 breast it was 50.5%; in the test with MDA-MB-435 melanoma, 63.1%; in the test on SW-620 colon it was 45.4%; in the test with MCF7 breast it was 20.7%; in the test with HCT-116 colon, 37.3%. Besides, the growth was 45.2% with HCC-2998 colon and 27.7% with KM12 colon.

On to `O=C(/C=C/c1ccco1)c1cccc(Nc2nc(Nc3ccccc3)nc(Nc3ccccc3)n2)c1`, for which the growth in the test with T-47D breast was 48.6%; with BT-549 breast, 116%; with MDA-MB-435 melanoma it was 102%; in the test with SW-620 colon, 88%; with MCF7 breast, 28.3%; with HCT-116 colon it was 40.4%. Further, the growth was 68.5% in the test with HCC-2998 colon and 83.7% in the test with KM12 colon.

On to `CCCN1C(=O)CSC1=Nc1ccc2cc3ccc(N=C4SCC(=O)N4CCC)cc3nc2c1`, for which the growth in the test with T-47D breast is 12.1%; with BT-549 breast it was 41.7%; in the test with MDA-MB-435 melanoma it was 40.5%; in the test on SW-620 colon it was 70.3%; in the test with MCF7 breast, 16.8%; with HCT-116 colon it was 37%. For the same molecule, the growth with HCC-2998 colon was 64.2%; with KM12 colon, 36.7%.

Regarding `CC(=O)N1N=C2N(Cc3ccccc3)C(=O)c3c(sc4c3CCCC4)N2C1c1cn(-c2ccccc2)nc1-c1ccc(Cl)cc1` (configuration not stated), the growth is 80.8% with T-47D breast; 99.5% in the test on BT-549 breast; 95.4% in the test with MDA-MB-435 melanoma; 103% in the test on SW-620 colon; 92.4% in the test on MCF7 breast; 96.8% in the test on HCT-116 colon. Besides, the growth in the test on HCC-2998 colon is 112%; in the test with KM12 colon, 98%.

As for `CS(=O)(=O)Nc1cccc(-c2ccc3ncnc(Nc4cncc(Cl)c4)c3c2)c1`, the growth in the test on T-47D breast is -21.9% (active); with BT-549 breast it was 34.8%; in the test with MDA-MB-435 melanoma it was 49.9%; in the test with SW-620 colon, 33.2%; in the test with MCF7 breast, 15.6%; in the test with HCT-116 colon, 30.4%. The growth in the test on HCC-2998 colon was 39.2%; in the test on KM12 colon, 32.7%.

In the case of `CCN(CC)CCC(C(=O)O)(c1ccccc1)c1ccccc1`, the growth in the test with T-47D breast is 77.7%; with BT-549 breast it was 95.6%; with MDA-MB-435 melanoma, 98.3%; in the test on SW-620 colon it was 97.9%; in the test on MCF7 breast, 91.8%; in the test with HCT-116 colon, 90.9%. Moreover, the results for the growth in the test with HCC-2998 colon and with KM12 colon were 106% and 100%, respectively.

In the case of `O=C(NCCNc1nccc(-c2c(-c3cccc(O)c3)nc3sccn23)n1)c1ccccc1`, the growth in the test with T-47D breast was 58.6%; in the test with BT-549 breast it was 61.4%; in the test with MDA-MB-435 melanoma, 24%; with SW-620 colon, 78.2%; in the test on MCF7 breast it was 38.1%; with HCT-116 colon, 42.5%. The growth with HCC-2998 colon is 97.8%; in the test on KM12 colon, 75.9%.

Regarding `O=C(O)c1ccc(-c2nn(-c3ccc(C(=O)O)cc3)cc2/C=N/Nc2c(F)c(F)cc(F)c2F)cc1`, the growth with T-47D breast was 95%; with BT-549 breast it was 120%; with MDA-MB-435 melanoma, 107%; in the test on SW-620 colon, 110%; in the test on MCF7 breast, 95.7%; with HCT-116 colon it was 100%. The growth with HCC-2998 colon and in the test with KM12 colon was 100% throughout.

For the molecule `CCOc1cccc(Nc2nc(N)nc3[nH]c4ccc(O)cc4c23)c1`, the growth in the test with T-47D breast is 18.8%; with BT-549 breast, 68.8%; with MDA-MB-435 melanoma, 84.2%; with SW-620 colon it was 76.1%; in the test with MCF7 breast, 43.1%; in the test on HCT-116 colon, 72.9%. For the same molecule, the growth was 89.8% with HCC-2998 colon and 87.6% with KM12 colon.

For the molecule `CC[C@H]1[C@@H]2C=C[C@@H]3[C@H]4C/C=C\C(=O)NCCC[C@@H]5NC(=O)/C(=C(O)/C=C/[C@@H]4C[C@@H]3[C@H]2C[C@H]1C)C5=O`, the growth is 33.7% with T-47D breast; -49.2% (active) in the test with BT-549 breast; -81% (active) with MDA-MB-435 melanoma; 69.2% in the test on SW-620 colon; 41.3% in the test with MCF7 breast; -11.8% (active) in the test on HCT-116 colon. Moreover, the growth with HCC-2998 colon is 52.8%; in the test with KM12 colon it was 63.8%.

Take `O=C(O)c1ccc(-n2cc(/C=N/Nc3ccc(Cl)cc3)c(-c3ccc(F)c(F)c3)n2)cc1`: the growth in the test on T-47D breast was 65.9%; in the test on BT-549 breast it was 70%; in the test on MDA-MB-435 melanoma it was 86.5%; in the test with SW-620 colon, 61.3%; in the test on MCF7 breast, 46.5%; in the test with HCT-116 colon it was 47.5%. Also, the growth is 82.6% with HCC-2998 colon and 69.2% with KM12 colon.

Turning to `COc1cc2ncnc(Oc3ccc(NC(=O)Nc4ccc(C5(C#N)CCCC5)cc4)c4ccccc34)c2cc1OC`, the growth with T-47D breast is 64.3%; in the test on BT-549 breast, 86.5%; in the test on MDA-MB-435 melanoma, 43.4%; in the test on SW-620 colon it was 53.9%; in the test with MCF7 breast, 55.2%; with HCT-116 colon it was 30.8%. Besides, the values for the growth in the test with HCC-2998 colon and with KM12 colon were 107% and 43.7%, respectively.

(Values after PubChem BioAssay (NCI).)
